Experiments:
[1] = molecular target: Protein kinase C gamma type (Homo sapiens) (UniProt P05129); settings: at 1 µM;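 also: each value is an averaged percent inhibition of the enzyme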
[2] = molecular target: T1, Protein kinase C iota type (Homo sapiens) (UniProt P41743); settings: at 0.1 µM
T1 sequence (whole entry): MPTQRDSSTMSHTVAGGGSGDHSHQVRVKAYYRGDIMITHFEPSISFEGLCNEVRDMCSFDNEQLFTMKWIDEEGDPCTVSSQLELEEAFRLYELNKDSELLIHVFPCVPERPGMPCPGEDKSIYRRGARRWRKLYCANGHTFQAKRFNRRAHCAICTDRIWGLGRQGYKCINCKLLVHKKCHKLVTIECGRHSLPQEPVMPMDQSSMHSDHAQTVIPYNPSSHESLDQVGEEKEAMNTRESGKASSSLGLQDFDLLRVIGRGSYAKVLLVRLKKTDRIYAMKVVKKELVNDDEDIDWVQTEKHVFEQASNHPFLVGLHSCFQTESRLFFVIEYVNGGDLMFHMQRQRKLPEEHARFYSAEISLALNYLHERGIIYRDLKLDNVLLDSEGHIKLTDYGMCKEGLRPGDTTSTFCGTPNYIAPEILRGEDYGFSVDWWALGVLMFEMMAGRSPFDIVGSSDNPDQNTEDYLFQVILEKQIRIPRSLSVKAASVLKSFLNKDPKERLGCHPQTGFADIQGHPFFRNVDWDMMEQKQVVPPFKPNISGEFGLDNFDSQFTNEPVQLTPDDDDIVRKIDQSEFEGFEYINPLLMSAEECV

[3] = molecular target: T1, Protein kinase C iota type (Homo sapiens); settings: at 1 µM
[4] = molecular target: Protein kinase C theta type (Homo sapiens) (UniProt Q04759); settings: at 0.1 µM
Protein kinase C theta type (Homo sapiens), sequence (Q04759 whole entry, looked up): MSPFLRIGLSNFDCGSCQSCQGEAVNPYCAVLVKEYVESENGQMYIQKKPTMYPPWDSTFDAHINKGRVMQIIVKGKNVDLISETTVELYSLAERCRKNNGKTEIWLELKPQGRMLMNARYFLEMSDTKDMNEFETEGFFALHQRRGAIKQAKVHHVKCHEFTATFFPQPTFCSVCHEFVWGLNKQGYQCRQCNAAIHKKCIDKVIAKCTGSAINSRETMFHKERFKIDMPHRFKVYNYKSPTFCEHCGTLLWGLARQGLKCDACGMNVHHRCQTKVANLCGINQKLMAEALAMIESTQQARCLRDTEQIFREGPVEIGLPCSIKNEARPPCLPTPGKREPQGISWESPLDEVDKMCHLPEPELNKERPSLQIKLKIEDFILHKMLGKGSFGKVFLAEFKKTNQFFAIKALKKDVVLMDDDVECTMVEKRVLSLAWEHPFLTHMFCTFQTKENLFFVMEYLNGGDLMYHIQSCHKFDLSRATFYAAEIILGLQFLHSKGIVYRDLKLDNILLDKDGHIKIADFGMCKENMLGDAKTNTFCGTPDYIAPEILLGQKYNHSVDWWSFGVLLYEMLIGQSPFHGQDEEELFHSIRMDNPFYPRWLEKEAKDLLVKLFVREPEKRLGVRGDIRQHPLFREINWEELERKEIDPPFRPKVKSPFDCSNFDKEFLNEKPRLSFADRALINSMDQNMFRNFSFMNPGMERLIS

[5] = molecular target: Protein kinase C theta type (Homo sapiens) (UniProt Q04759); settings: at 1 µM
[6] = molecular target: Protein kinase C beta type (Homo sapiens) (UniProt P05771); settings: at 0.1 µM
Protein kinase C beta type (Homo sapiens), sequence (P05771 2-671 limits assumed): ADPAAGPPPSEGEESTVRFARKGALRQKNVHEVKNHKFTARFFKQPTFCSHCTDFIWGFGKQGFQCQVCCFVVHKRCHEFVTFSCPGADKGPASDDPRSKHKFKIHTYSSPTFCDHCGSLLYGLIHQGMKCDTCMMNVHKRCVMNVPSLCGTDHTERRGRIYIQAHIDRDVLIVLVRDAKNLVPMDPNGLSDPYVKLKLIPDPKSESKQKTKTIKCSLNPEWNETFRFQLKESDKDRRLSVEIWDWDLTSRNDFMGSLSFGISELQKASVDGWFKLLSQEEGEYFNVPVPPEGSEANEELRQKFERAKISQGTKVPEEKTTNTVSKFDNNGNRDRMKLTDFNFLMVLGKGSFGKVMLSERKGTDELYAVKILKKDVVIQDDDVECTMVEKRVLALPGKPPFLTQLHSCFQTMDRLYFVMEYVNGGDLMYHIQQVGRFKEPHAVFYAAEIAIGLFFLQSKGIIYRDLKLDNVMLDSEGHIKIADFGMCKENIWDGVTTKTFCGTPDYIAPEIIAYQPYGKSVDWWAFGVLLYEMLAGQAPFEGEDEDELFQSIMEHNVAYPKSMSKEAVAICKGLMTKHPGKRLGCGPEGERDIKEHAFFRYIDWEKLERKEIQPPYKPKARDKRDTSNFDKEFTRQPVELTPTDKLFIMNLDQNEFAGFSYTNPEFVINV

[7] = molecular target: Protein kinase C beta type (Homo sapiens) (UniProt P05771); settings: at 1 µM
[8] = molecular target: T2, Serine/threonine-protein kinase D1 (Homo sapiens) (UniProt Q15139); settings: at 0.1 µM
T2 sequence (whole entry): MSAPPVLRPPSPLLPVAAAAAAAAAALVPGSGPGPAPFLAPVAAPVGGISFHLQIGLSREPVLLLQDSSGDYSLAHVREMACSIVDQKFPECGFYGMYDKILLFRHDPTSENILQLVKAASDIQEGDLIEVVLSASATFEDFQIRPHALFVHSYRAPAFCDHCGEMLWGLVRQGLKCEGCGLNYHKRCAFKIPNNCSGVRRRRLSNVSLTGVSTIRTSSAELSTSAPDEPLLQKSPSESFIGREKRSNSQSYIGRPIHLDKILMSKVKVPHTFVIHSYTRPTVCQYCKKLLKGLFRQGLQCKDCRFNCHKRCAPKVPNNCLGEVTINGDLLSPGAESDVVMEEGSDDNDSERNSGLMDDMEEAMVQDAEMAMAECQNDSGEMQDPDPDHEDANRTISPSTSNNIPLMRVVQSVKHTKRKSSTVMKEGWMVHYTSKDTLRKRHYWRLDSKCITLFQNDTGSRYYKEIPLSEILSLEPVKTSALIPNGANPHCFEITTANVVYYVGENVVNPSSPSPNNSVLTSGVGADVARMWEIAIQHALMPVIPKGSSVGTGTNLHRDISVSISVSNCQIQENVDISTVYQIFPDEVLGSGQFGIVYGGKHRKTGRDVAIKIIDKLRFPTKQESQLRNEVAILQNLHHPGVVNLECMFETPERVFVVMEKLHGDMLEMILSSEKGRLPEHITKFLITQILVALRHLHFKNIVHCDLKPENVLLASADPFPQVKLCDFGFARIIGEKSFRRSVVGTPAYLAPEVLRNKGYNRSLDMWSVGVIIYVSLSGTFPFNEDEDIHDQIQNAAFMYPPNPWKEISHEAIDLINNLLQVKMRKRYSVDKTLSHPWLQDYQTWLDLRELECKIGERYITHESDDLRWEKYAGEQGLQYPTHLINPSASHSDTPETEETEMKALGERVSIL

[9] = molecular target: T2, Serine/threonine-protein kinase D1 (Homo sapiens); settings: at 1 µM
[10] = molecular target: T3, Serine/threonine-protein kinase D2 (Homo sapiens) (UniProt Q9BZL6); settings: at 0.1 µM
T3 sequence (whole entry): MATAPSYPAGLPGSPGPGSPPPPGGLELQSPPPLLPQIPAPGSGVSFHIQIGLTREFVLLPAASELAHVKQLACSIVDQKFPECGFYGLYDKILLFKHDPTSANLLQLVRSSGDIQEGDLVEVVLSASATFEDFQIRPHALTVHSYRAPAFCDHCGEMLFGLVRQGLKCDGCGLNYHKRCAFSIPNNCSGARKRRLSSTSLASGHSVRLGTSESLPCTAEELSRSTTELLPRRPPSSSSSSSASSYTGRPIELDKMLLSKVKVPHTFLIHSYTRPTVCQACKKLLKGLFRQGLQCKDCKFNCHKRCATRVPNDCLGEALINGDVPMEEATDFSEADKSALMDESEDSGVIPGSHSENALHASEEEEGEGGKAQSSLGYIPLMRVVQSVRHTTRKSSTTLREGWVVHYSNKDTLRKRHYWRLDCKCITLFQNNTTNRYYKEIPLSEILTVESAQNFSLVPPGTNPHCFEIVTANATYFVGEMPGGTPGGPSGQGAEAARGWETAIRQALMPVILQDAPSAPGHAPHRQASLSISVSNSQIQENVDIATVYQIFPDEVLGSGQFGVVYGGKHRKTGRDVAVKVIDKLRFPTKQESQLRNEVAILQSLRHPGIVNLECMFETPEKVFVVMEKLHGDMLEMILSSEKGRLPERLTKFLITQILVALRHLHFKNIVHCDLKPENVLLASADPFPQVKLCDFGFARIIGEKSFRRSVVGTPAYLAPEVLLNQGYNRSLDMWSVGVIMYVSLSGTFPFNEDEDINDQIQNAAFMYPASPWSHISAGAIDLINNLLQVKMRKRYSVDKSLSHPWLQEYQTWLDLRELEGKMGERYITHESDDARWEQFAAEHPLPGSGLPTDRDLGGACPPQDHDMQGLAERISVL

[11] = molecular target: T3, Serine/threonine-protein kinase D2 (Homo sapiens); settings: at 1 µM
[12] = molecular target: T4, Serine/threonine-protein kinase D3 (Homo sapiens) (UniProt O94806); settings: at 0.1 µM
T4 sequence (whole entry): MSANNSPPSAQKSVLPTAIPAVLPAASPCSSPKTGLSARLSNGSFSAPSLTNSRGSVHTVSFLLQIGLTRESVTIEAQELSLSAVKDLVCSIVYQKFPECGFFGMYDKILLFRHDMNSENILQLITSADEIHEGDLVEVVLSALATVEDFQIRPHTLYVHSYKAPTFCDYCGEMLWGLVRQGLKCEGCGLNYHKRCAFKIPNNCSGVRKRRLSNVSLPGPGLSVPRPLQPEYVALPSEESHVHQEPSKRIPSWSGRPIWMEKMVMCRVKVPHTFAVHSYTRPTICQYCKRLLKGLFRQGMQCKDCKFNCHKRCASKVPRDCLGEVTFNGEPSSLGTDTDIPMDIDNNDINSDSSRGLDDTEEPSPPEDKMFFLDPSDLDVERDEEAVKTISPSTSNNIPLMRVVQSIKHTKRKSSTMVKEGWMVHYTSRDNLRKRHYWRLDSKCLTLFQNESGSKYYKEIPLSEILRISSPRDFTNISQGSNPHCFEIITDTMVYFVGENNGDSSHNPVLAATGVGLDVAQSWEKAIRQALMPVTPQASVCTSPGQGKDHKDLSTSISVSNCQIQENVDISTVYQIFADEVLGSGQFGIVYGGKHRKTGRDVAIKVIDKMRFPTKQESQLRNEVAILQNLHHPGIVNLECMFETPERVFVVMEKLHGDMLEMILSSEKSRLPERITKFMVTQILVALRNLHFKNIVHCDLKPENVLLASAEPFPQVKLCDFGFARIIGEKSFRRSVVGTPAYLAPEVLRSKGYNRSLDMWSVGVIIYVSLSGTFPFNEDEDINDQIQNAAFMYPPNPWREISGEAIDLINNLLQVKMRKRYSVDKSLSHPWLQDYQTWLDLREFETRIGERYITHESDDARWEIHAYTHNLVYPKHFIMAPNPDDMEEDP

[13] = molecular target: T4, Serine/threonine-protein kinase D3 (Homo sapiens); settings: at 1 µM
[14] = molecular target: T5, cGMP-dependent protein kinase 1 (Homo sapiens) (UniProt Q13976); settings: at 0.1 µM
T5 sequence (whole entry): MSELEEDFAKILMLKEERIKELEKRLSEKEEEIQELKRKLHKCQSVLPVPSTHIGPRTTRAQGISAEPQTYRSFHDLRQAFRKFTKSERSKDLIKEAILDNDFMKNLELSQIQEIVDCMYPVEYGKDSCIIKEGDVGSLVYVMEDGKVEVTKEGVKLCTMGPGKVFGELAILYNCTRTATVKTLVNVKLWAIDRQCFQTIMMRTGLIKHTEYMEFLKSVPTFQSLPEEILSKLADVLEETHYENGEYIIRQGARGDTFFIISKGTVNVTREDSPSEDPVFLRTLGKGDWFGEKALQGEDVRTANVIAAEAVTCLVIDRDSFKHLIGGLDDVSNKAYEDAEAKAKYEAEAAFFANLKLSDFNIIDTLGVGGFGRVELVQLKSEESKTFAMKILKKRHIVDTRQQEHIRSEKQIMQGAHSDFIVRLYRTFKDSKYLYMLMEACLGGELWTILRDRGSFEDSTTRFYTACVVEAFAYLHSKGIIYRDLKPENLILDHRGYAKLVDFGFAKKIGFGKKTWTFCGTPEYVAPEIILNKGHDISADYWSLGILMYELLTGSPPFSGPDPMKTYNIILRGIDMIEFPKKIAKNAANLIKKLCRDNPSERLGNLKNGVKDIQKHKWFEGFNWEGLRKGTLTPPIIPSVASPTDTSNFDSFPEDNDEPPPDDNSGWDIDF

[15] = molecular target: T5, cGMP-dependent protein kinase 1 (Homo sapiens); settings: at 1 µM
[16] = molecular target: T6, cGMP-dependent protein kinase 2 (Homo sapiens) (UniProt Q13237); settings: at 0.1 µM
T6 sequence (whole entry): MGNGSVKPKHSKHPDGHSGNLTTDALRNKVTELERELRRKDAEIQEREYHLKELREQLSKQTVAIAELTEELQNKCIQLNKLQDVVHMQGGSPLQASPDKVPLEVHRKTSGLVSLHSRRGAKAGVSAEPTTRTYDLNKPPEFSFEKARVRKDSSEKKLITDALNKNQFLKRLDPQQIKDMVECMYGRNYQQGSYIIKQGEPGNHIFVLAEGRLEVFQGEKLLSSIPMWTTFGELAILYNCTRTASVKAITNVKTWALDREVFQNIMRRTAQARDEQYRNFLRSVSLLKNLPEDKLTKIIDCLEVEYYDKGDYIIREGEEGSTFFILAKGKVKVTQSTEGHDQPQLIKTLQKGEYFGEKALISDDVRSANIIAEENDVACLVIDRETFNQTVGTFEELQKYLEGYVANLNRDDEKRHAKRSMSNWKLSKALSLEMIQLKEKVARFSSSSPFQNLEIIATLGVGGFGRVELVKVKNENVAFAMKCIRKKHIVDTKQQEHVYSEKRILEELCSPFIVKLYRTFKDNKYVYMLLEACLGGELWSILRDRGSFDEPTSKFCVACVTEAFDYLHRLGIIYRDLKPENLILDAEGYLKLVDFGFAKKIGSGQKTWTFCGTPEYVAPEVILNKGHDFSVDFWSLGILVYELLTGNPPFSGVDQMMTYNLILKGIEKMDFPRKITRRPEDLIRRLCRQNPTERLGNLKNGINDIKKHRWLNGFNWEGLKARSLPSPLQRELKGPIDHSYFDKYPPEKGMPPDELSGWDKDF

[17] = molecular target: T6, cGMP-dependent protein kinase 2 (Homo sapiens); settings: at 1 µM
[18] = molecular target: T7, cAMP-dependent protein kinase catalytic subunit PRKX (Homo sapiens) (UniProt P51817); settings: at 0.1 µM
T7 sequence (whole entry): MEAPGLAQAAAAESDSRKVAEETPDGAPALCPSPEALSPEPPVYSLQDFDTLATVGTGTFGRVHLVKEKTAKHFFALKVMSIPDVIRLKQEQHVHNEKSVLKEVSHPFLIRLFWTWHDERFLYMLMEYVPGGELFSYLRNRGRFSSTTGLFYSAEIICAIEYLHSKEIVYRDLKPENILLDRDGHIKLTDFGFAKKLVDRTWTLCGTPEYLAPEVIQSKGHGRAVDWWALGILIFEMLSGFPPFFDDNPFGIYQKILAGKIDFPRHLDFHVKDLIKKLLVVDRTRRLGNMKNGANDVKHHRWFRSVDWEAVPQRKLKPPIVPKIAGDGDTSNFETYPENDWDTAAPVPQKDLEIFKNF

[19] = molecular target: T7, cAMP-dependent protein kinase catalytic subunit PRKX (Homo sapiens); settings: at 1 µM
[20] = molecular target: Rho-associated protein kinase 1 (Homo sapiens) (UniProt Q13464); settings: at 0.1 µM;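 also: values are mean percent inhibition of ROCK1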
Rho-associated protein kinase 1 (Homo sapiens), sequence (Q13464 2-1354 limits assumed): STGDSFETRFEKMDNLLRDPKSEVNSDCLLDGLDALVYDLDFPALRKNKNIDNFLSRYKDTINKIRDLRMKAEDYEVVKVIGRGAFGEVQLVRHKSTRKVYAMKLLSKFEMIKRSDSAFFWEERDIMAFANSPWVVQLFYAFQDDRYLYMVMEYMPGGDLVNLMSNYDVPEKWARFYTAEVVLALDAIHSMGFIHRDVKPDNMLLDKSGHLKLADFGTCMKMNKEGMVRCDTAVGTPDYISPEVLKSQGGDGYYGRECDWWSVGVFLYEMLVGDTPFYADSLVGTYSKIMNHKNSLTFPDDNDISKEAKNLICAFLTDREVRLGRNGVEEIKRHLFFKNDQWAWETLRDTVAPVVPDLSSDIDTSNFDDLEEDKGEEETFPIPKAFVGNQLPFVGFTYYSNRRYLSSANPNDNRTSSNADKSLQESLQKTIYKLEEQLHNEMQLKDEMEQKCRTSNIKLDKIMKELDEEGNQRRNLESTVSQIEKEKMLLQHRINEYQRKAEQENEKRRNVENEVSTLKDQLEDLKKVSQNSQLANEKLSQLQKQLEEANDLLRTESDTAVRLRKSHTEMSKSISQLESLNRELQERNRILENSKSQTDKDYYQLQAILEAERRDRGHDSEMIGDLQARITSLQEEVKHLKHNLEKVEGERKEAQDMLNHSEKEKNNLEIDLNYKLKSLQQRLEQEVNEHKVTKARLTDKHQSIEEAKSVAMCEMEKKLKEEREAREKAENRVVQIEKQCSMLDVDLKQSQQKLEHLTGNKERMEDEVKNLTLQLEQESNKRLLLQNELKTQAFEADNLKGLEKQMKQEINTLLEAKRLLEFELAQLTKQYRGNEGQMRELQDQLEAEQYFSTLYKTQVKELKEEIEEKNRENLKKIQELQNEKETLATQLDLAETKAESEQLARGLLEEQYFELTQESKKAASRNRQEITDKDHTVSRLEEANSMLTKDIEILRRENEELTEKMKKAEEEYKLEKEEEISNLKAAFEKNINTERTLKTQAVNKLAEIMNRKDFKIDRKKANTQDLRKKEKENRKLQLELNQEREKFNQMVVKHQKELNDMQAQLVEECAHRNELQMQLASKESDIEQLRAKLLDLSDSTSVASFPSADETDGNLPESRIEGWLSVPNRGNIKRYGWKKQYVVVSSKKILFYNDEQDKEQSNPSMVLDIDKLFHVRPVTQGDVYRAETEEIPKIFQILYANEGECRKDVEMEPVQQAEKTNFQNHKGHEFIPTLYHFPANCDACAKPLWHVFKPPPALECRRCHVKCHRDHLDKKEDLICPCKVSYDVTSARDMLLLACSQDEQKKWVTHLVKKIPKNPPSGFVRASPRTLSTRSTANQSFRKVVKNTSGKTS

| Compound | inhibition [1] [%] | inhibition [2] [%] | inhibition [3] [%] | inhibition [4] [%] | inhibition [5] [%] | inhibition [6] [%] | inhibition [7] [%] | inhibition [8] [%] | inhibition [9] [%] | inhibition [10] [%] | inhibition [11] [%] | inhibition [12] [%] | inhibition [13] [%] | inhibition [14] [%] | inhibition [15] [%] | inhibition [16] [%] | inhibition [17] [%] | inhibition [18] [%] | inhibition [19] [%] | inhibition [20] [%] |
| --- | --- | --- | --- | --- | --- | --- | --- | --- | --- | --- | --- | --- | --- | --- | --- | --- | --- | --- | --- | --- |
| COc1ccc(-c2ccncc2)cc1C(N)=O | 1.71 | 0.36 | 1.27 | 2.73 | 4.84 | 0.88 | 2.35 | 5.51 | 15.2 | 4.91 | 5.71 | 5.67 | 11.1 | 4.34 | 13.7 | 2.97 | 17 | 2.9 | 3.27 | 2.65 |
| COc1cc(C)c(NC(=O)CN(C)C)cc1Nc1nc(Nc2cccc(F)c2C(N)=O)c2cc[nH]c2n1 | 8.9 | -0.31 | 1.29 | 0.13 | 0.13 | 0.38 | 0.55 | 2.21 | 18.1 | 3.43 | 31.9 | 3.99 | 38.4 | 1.52 | 4.26 | 1.95 | 2.22 | -0.65 | -1.72 | 0.5 |
| CCCN1CCC(Oc2cc(Nc3nc(Nc4cccc(F)c4C(N)=O)c4cc[nH]c4n3)c(OC)cc2Cl)CC1 | 14.8 | 1.04 | 1.06 | 1.35 | 7.05 | 1.2 | 4.52 | 0.11 | 7.94 | -0.33 | 8.74 | 0.21 | 17.1 | 1.4 | 3.67 | 0.8 | 3.46 | 7.71 | 7.12 | 0.94 |
